This is an account of results in PubChem BioAssay (NCATS).

One assay has as its system CRL-7250. Kind of assay: Cytotoxic Profiling of Annotated Libraries Using Quantitative High-Throughput Screening (AID 1296008). For max response: % is set by controls: 0 for no effect and ±100 for the full control effect. Note: potency is the fitted concentration of half-maximal effect. Particulars: Five cell lines viability, CellTiter-Glo ATP luminescence, 48-72 h; max response: active compounds read low. The method in brief: (§1)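 Cells exposed to compounds for 48 or 72 hr at 37 degrees Celsius. Viability read as ATP-coupled luminescence with CellTiter-Glo after 10 min at room temperature.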
Background: In ATP-based viability assays light output follows the ATP content of the culture.

The test system of the next assay is HEK293. The assay is described as above. The settings on record: Five cell lines viability, CellTiter-Glo ATP luminescence, 48-72 h; max response: active compounds read low. In outline: as §1
The test system of assay [1] is HaCat. The description is as above. The settings on record: Five cell lines viability, CellTiter-Glo ATP luminescence, 48-72 h; max response: active compounds read low. The method in brief: as §1
The test system of a further assay is KB-3-1. The assay is described as above. Particulars: Five cell lines viability, CellTiter-Glo ATP luminescence, 48-72 h; max response: active compounds read low. The method in brief: as §1
Another assay concerns NIH3T3. The assay is described as above. Particulars: Five cell lines viability, CellTiter-Glo ATP luminescence, 48-72 h; max response: active compounds read low. In outline: as §1
In assay [2] the test system is HACAT. Nature of the assay: qHTS assay to identify novel small-molecules to repurpose for Merkel cell carcinoma treatment (AID 1296009). Particulars: MCC and control cell lines, CellTiter-Glo viability, 72 h; at 44.8 µM (top of the series) unless noted. In outline: (§2)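 Dose-response viability screen; 72 hr exposure at 37 degree celsius; CellTiter-Glo added, 10 min room temperature, luminescence read; RLUs scaled between no-cell and DMSO wells.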
(In qHTS, concentration-response curves come from the screen itself.)

The test system of the next assay is HEK293T. The assay is described as above. Particulars: MCC and control cell lines, CellTiter-Glo viability, 72 h; at 44.8 µM (top of the series) unless noted. The method in brief: as §2
For a further assay, the system named is TAB113. Nature of the assay: qHTS profiling for inhibitors of Plasmodium falciparum proliferation (AID 504749). Note: potency is the fitted concentration of half-maximal effect. The settings on record: P. falciparum in erythrocytes, SYBR Green DNA, 72 h; series mostly up to 28.7 µM. In outline:
(§3)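 Each compound contacts P. falciparum-infected red blood cells for 72 h at 37 C; lysis buffer (Tris, EDTA, saponin, Triton X, SYBR Green I) is added and fluorescence measured next morning; values normalized to controls.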

Another assay concerns TAB165. The description is as above. Particulars: P. falciparum in erythrocytes, SYBR Green DNA, 72 h; series mostly up to 28.7 µM. The method in brief: as §3
A further assay deals with W2. The assay is described as above. The settings on record: P. falciparum in erythrocytes, SYBR Green DNA, 72 h; series mostly up to 28.7 µM. The method in brief: as §3

Several values for one entry are separate records, joined by “and”; a condition that tells them apart may be missing. Identical values can stand only once. Results filed as inconclusive are left out. Some compounds were tested as several samples or in several runs, with calls that do not always agree. Values without a mark were called inactive. Activity calls are given as the source filed them. Calls come from the whole dose curve; as a rule, active = well fitted inhibition curve with a large enough effect; inconclusive = small, poorly fitted or top-dose-only effect; inactive = flat fitted curve, though single readings scatter.
Note: nearly all actives have a fitted effect of over 60% in size.

With `CCN(CC)C(=O)Nc1ccc(OCC(O)CNC(C)(C)C)c(C(C)=O)c1` (centres undefined), the max response in the assay with CRL-7250 was -2.26% and 4.22%; in the assay on HEK293 it was -6.49%; in the assay with KB-3-1, 3.46% and 6.71%; in the assay with NIH3T3 it was -5.4% and -0.794%. Further, the compound was classed as inactive with HEK293, in the assay on HaCat [1], in the assay with HACAT [2] and in the assay with HEK293T.
Regarding `CCCCc1ncc(/C=C(\Cc2cccs2)C(=O)O)n1Cc1ccc(C(=O)O)cc1`, the Potency result in the assay with TAB113, with TAB165 and with W2 was “inactive” throughout. For the same compound, the max response in the assay with CRL-7250 is 0.696%; with HEK293, 1.61% and 1.3%; in the assay with HaCat [1], -8.96%; with KB-3-1, -5.45% and 6.97%; with NIH3T3 it was -1.7%. The compound was classed as inactive in the assay with CRL-7250.
Take `CC(=O)NC(Cc1ccccc1)C(=O)O` (centres undefined): the Potency result in the assay with TAB113 and in the assay with TAB165 was “inactive” each time. Also, the max response with CRL-7250 was 2.75%; in the assay on HEK293 it was 1.21% and -5.41%; with HaCat [1] it was -9.27%; in the assay on KB-3-1, 1.12% and 4.36%; in the assay on NIH3T3, 0.258% and -10.1%. Further, the result in the assay with CRL-7250 and in the assay on HaCat [1] was inactive. Further, the outcome in the assay on HACAT [2] is “inactive [at 92 µM]”.
Regarding `CCOc1ccc2ccccc2c1C(=O)N[C@@H]1C(=O)N2[C@@H]1SC(C)(C)[C@@H]2C(=O)O`, the Potency entry with TAB113 and in the assay on TAB165 was “inactive” throughout. For the same compound, the compound was classed as inactive in the assay on CRL-7250, with HEK293, with HaCat [1], with HACAT [2] and with HEK293T. Besides, the max response in the assay on HEK293 is 0.937%; with HaCat [1] it was 4.96%; in the assay on KB-3-1, -11.5% and -0.445%; with NIH3T3 it was -3.18% and 1.59%.
Take `Cc1cc(N)c2ccccc2[n+]1CCCCCCCCCC[n+]1c(C)cc(N)c2ccccc21`: the Potency with TAB113 was 126 nM (active); in the assay with TAB165, 100 nM (active); with W2, 102 nM (active); in the assay on CRL-7250, 14600 nM (active); with HEK293, 1300 nM (active); in the assay on KB-3-1, 9200 nM (active). The max response in the assay with HaCat [1] is -1.45%; in the assay on KB-3-1, -23.8%; in the assay on NIH3T3, -20.7%.
For the compound `CCCc1c(OCCCCc2nn[nH]n2)ccc(C(C)=O)c1O`, the Potency result with TAB113 and with TAB165 was “inactive” in each case. In addition, the max response was -1.12% in the assay on CRL-7250, -12.2% with KB-3-1 and 2.45% in the assay with NIH3T3. In addition, the result in the assay on HEK293, in the assay with HaCat [1], in the assay on HACAT [2] and with HEK293T was inactive.
Turning to `C=CCn1c(=O)n([C@@H]2O[C@H](CO)[C@@H](O)[C@H]2O)c2nc(N)[nH]c(=O)c21`, the max response is -6.63% in the assay with CRL-7250, 17% with KB-3-1 and 4.38% with NIH3T3. Besides, the outcome with HEK293, in the assay on HaCat [1], with HACAT [2] and in the assay on HEK293T was inactive.
On to `CN(C)CCCO[C@@H]1[C@H]2OC(C)(C)O[C@H]2O[C@@H]1C(O)CO` (some centres undefined), for which the max response in the assay on CRL-7250 is -6.03%; with KB-3-1, 3.47%; in the assay on NIH3T3 it was -0.499%. Moreover, the compound was called inactive in the assay with HEK293, in the assay with HaCat [1], with HACAT [2] and in the assay on HEK293T.
`CN(C)CCN(Cc1ccccc1)c1ccccn1`: the Potency result in the assay on TAB113 and with TAB165 was “inactive” in each case. For the same compound, the outcome in the assay on CRL-7250, with HEK293, in the assay with HaCat [1], in the assay on HACAT [2] and with HEK293T was inactive. For the same compound, the max response is -7.24% in the assay with KB-3-1 and 0.397% in the assay with NIH3T3.
Consider `Cc1ncc([N+](=O)[O-])n1CC(O)CCl` (centres undefined), for which the max response in the assay on CRL-7250 is 0.168%; in the assay on KB-3-1 it was 18%; in the assay with NIH3T3 it was -5.9%. Also, the call in the assay with HEK293, in the assay with HaCat [1], in the assay with HACAT [2] and in the assay with HEK293T was inactive.
With `N[C@@H](CSSC[C@H](N)C(=O)O)C(=O)O`, the compound was called inactive with CRL-7250, in the assay on HEK293 and in the assay on HaCat [1]. Further, the values for the max response with KB-3-1 and in the assay with NIH3T3 were 4.84% and 0.783%, respectively. For the same compound, the outcome in the assay on HACAT [2] and with HEK293T was “inactive [at 0.588 µM]” each time.
`N[C@H](C(=O)O)c1ccc(O)cc1`: the max response was 3.21% in the assay on CRL-7250, 2.74% in the assay with KB-3-1 and -1.62% in the assay with NIH3T3. Further, the compound was called inactive in the assay on HEK293 and in the assay with HaCat [1]. Moreover, the outcome in the assay with HACAT [2] and in the assay on HEK293T was “inactive [at 17.4 µM]” throughout.
For the compound `O=C(O)CN1C(=O)c2cccc3cccc(c23)C1=O`, the Potency result with TAB113, with TAB165 and in the assay with W2 was “inactive” each time. The max response with CRL-7250 is -6.05%; in the assay with KB-3-1, -7.36%; in the assay on NIH3T3, 0.928%. In addition, the outcome in the assay on HEK293, in the assay on HaCat [1], with HACAT [2] and in the assay with HEK293T was inactive.
As for `O=c1cc[nH]c(=S)[nH]1`, the Potency result in the assay with TAB113, in the assay with TAB165 and with W2 was “inactive” throughout. The max response with CRL-7250 is 1.22%; with KB-3-1, -6.83%; in the assay with NIH3T3, -2.25%. Also, the outcome in the assay with HEK293, in the assay with HaCat [1], in the assay with HACAT [2] and with HEK293T was inactive.
Regarding `Nc1ccc(S(=O)(=O)Nc2ccccc2)cc1`, the Potency entry with TAB113, with TAB165 and in the assay on W2 was “inactive” each time. In addition, the compound was classed as inactive with CRL-7250, with HEK293, in the assay with HaCat [1], in the assay with HACAT [2] and in the assay with HEK293T. Besides, the max response in the assay on KB-3-1 is 8.52%; in the assay with NIH3T3, 3.32%.
Turning to `C[C@@H]1CC[C@@]2(OC1)O[C@H]1C[C@H]3[C@@H]4CC[C@H]5C[C@@H](O)CC[C@]5(C)[C@H]4CC(=O)[C@]3(C)[C@H]1[C@@H]2C`, the compound was called inactive in the assay with CRL-7250, in the assay with HEK293, with HaCat [1] and with NIH3T3. Also, in the assay on KB-3-1, the max response was 1.37%. Moreover, the outcome in the assay with HACAT [2] and in the assay on HEK293T was “inactive [at 4.96 µM]” in each case.
With `O=C(O)[C@H](O)c1ccccc1`, the max response in the assay with CRL-7250 was -7.55%; in the assay on KB-3-1, 5.08%. Further, the compound was called inactive in the assay on HEK293, in the assay on HaCat [1], in the assay on NIH3T3, in the assay on HACAT [2] and in the assay with HEK293T.
